Screening results deposited in PubChem by several laboratories.
KCC2 mod: KCC2 (human) Cl- transport modulation | B-score of Tl+ flux slope (higher = more flux/activation; lower = inhibition) at 10 µM | 2.2% of 190,000 active | Q9H2X9 | AID 1456 | KCC2 cells, thallium flux FluoZin-2 fluorescence;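 active = thallium flux slope and its plate-corrected score both differing from the plate sample mean at a set confidence after two filtering rounds, in either direction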;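 also: slope of fluorescence scaled to starting intensity during 10 to 20 s after thallium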
Target sequence (Q9H2X9 whole entry, looked up): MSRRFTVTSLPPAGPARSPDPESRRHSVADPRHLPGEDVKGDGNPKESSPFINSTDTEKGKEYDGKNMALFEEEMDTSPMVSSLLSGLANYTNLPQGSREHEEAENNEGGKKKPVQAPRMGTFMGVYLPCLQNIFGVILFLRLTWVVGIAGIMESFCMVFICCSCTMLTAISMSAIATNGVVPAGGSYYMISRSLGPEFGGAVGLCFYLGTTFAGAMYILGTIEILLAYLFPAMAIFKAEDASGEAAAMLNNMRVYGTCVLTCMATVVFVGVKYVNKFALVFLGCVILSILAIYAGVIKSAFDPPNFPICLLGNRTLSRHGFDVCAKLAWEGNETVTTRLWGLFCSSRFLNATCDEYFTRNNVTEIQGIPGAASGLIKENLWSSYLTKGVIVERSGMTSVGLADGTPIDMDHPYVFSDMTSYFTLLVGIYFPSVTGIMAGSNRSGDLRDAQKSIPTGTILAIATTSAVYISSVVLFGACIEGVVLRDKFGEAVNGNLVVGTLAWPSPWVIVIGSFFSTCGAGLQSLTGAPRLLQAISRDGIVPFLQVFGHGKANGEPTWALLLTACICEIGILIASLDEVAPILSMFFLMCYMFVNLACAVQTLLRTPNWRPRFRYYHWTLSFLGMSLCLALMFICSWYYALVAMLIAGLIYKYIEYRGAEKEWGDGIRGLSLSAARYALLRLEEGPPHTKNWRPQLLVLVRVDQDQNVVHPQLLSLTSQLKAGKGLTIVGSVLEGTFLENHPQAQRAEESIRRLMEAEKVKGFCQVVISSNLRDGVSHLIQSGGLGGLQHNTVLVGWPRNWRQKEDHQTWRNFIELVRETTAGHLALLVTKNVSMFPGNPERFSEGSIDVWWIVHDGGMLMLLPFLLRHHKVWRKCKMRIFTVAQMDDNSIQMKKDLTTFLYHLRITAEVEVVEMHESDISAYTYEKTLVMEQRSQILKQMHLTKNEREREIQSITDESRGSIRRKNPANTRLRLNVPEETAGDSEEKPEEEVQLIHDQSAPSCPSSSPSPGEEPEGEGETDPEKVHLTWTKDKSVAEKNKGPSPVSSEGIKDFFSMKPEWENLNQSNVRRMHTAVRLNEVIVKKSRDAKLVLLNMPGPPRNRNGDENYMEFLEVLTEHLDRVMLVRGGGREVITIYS
ROMK primary: human ROMK K+ channel modulation, primary screen; AID 1918; P48048; 2% of 130,000 active; Tet-inducible ROMK, thallium flux fluorescence; actives lie on both sides; B-score at 10 µM;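 active = signal ratio slope over the read window, or its plate-corrected B-score, at least 3 SD from the plate mean, either direction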;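 also: B-score of the F/F0 ratio slope over 7 to 12 s after thallium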
m-calpain inh: blocks pig calpain II enzyme activity. purified calpain II, fluorogenic peptide substrate, 30 min. inhibition, % at 16 µM. 0.37% of 220,000 active;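 active = inhibition above about 50%, limit read from the data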
L major viab: Leishmania major promastigote growth inhibition | AID 1063 | Leishmania major promastigotes, resazurin fluorescence viability | inhibition, % at 10 µM | 9% of 200,000 active; in the data active = inhibition above about 50%;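 also: promastigotes grown with compound for 44 hours at 28 °C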
WT yeast gro inh: growth inhibition of WT yeast, mitochondrial fusion screen; mitochondrial fusion phenotypic screen, WT strain; inhibition, % at 10 µM; 2.1% of 190,000 active; AID 1362; in the data active = inhibition above about 58%; tested in S. cerevisiae
The depositor's hits bear a star; x = no result shown. Rows were chosen to be rich in hits. Some 12% of all compounds tested hit in one or more screens of this group.

SMILES	KCC2 mod	ROMK primary	m-calpain inh	L major viab	WT yeast gro inh
O=Nc1c2ccc[nH]c-2c2ccc([N+](=O)[O-])cc12	-0.11	-0.3	13	12	-1
CCn1c(SCC(=O)Nc2ccc(C(C)=O)cc2)nc2nc3c(cc2c1=O)CCCC3	x	x	-27	16	-14
COc1ccc(CNC(=O)C2CCN(S(=O)(=O)c3ccc(-c4nn[nH]n4)cc3)CC2)cc1	0.17	0.34	51*	-6	-7
O=C(Nc1ccc(Cl)cc1)N(Cc1cccnc1)Cc1ccco1	-0.86	x	19	92*	17
CCN(CC)c1ccc(C(=O)NC(=S)N2CCN(Cc3ccc4c(c3)OCO4)CC2)cc1	17*	-3.3*	-21	-3	25
CC(Oc1ccccc1Cl)C(=O)N1CCOCC1 (stereo not given)	0.59	x	-79	-1	-12
CN(C)/C=C(\C=O)c1ncc(C(F)(F)F)cc1Cl	0.67	1.9	-1	-1	0
Cc1ccc(C(=O)N/N=C/c2cc(C)n(-c3ccc(Br)cc3)c2C)cc1[N+](=O)[O-]	0.48	-0.74	-20	10	19
Cc1cccc(OCCCC(=O)Nc2ccc(N(C)C)cc2)c1	0.007	-0.02	11	97*	0
O=C(CCn1c(=O)c2ccccc2n(Cc2cc(=O)n3ccccc3n2)c1=O)NCc1ccco1	-1.6	-0.11	-44	-4	1
CCOC(=O)N1CCN(CC(=O)Nc2ccc(Oc3ccccc3)cc2)CC1	-0.079	x	-2	97*	x
Cc1sc2nc(CSc3nc4ccccc4c(=O)n3CCCN3CCOCC3)[nH]c(=O)c2c1C	0.053	x	-175	27	13
C/C(=N\NC(=O)CCn1nnc2ccccc21)c1cccs1	-0.7	x	9	x	x
COCCN1CSC(=S)N(Cc2ccco2)C1	-0.08	x	-14	85*	6
N#Cc1nc(COc2ccc(Cl)cc2)oc1NCc1ccc2c(c1)OCO2	x	0.35	29	75*	22
CC1CCN(CCCCOc2ccccc2[N+](=O)[O-])CC1	x	x	8	90*	-2
Cc1cc(C)cc(NC(=O)CSc2ccc(-c3ccco3)nn2)c1	-0.67	x	-3	51*	-10
COc1ccccc1NC(=O)N(Cc1ccc2c(c1)OCO2)Cc1nc2ccccc2c(=O)[nH]1	-0.65	0.039	-18	-6	13
COc1cccc(C(=O)NCCCn2ccnc2)c1	0.7	-0.043	-29	2	0
CCC(=O)c1cc(F)c(N2CCN(S(=O)(=O)c3ccccc3)CC2)cc1C	x	0.61	27	64*	8
COc1ccc(OC)c(Nc2ncnc3sc(-c4ccccc4)cc23)c1	0.77	x	-223	1	17
CC1=NC(=O)C(N=Nc2cccc3ccccc23)N1c1ccccc1 (stereo not given)	1.4	0.19	x	-7	x
O=C1c2ccccc2C(=O)N1CCc1nc2ccccc2c(=O)n1CCCn1ccnc1	-0.048	x	-22	-6	7
COc1ccc(S(=O)(=O)Nc2ccc(O)c(Sc3ncn[nH]3)c2)cc1	0.28	x	15	-2	16
COc1cc(/C=C(\C#N)C(=O)NC(C)C)cc(Cl)c1O	-0.86	-0.00034	-40	-7	-14
SMILES	KCC2 mod	ROMK primary	m-calpain inh	L major viab	WT yeast gro inh
Cc1ccc2oc(=O)c(/C=C(\O)c3ccccc3)nc2c1	0.46	0.4	7	0	-6
COc1ccc(CSc2nc3ccccc3c(=O)n2CCCN2CCOCC2)cc1F	-1.2	-0.57	-23	98*	46
Nc1cc(=O)[nH]c(=S)n1-c1ccccc1	0.59	-0.55	-10	-6	59*
COC(=O)c1sc(N2CCCCC2)c(C#N)c1N	-2.5	x	-1	x	x
O=C1/C(=C/c2ccc([N+](=O)[O-])cc2)C=C(c2ccccc2)N1c1ccc(O)cc1	-0.022	0.27	6	100*	51
COC(=O)c1ccc(S(=O)(=O)N2CCCN(Cc3cccc(Br)c3F)CC2)n1C	0.043	1.1	27	x	x
CCOc1cccc(CN2CCCC(CCC(=O)NCc3ccccc3F)C2)c1O (stereo not given)	-0.3	-1.2	-4	56*	6
Cc1cccn2c(=O)c(C=O)c(N3CC(C)OC(C)C3)nc12 (stereo not given)	0.43	-0.27	-12	-4	8
CCOCCCNC(=O)/C(C#N)=C/c1ccc([N+](=O)[O-])o1	0.018	-2.2	-37	101*	91*
Cc1cc(Cl)ccc1OCCCC(=O)OCC(=O)c1c(N)n(C)c(=O)n(C)c1=O	-0.38	x	44	x	x
Cc1ccc(NC(=S)N2CCN(C3CCCCC3)CC2)cc1	x	x	4	84*	-21
O=C(Nc1ccccc1N1CCOCC1)c1cc(F)cc(F)c1	1.1	-0.12	-33	7	74*
C=CCc1ccc(OCC(O)CN2CCN(Cc3ccc(Cl)cc3)CC2)c(OC)c1 (stereo not given)	-1.1	-1.9	-10	93*	31
N#Cc1ccccc1Cn1cc(/C=C/[N+](=O)[O-])c2ccccc21	0.28	-2.3	-76	87*	75
O=c1[nH]c(/C(Cl)=C/c2cccc(C(F)(F)F)c2)nc2cc(Cl)ccc12	1.3	0.013	5	-1	3
Cn1cc(CN2CCCC(CO)(Cc3ccccc3)C2)cn1 (stereo not given)	2.3	0.012	-30	77*	-2
COC(=O)COc1ccccc1/C=C1/NC(=O)NC1=O	0.73	x	-7	53*	8
O=C(C(Cc1ccccc1)n1cccc1)N1CCN(c2ccccc2)CC1 (stereo not given)	-0.16	x	-4	9	11
COc1ccc(-n2c(-c3ccc(Cl)cc3)c[n+]3c2CCCCC3)cc1	0.48	x	1	x	x
CCc1ccc2c(c1)C1(NN=C(c3ccc(C)cc3)S1)C(=O)N2 (stereo not given)	-0.14	x	0	99*	4
COc1cccc(-n2nnc3c(=O)n(CC(=O)N4CCC(C)CC4)cnc32)c1	-0.015	0.27	-17	3	-12
O=C(CCc1ccccc1)Nc1nnc(-c2ccc3c(c2)OCCO3)o1	0.11	0.77	16	70*	2
O=C(c1cnn(C(=O)c2cccc(S(=O)(=O)N3CCOCC3)c2)c1)c1ccccc1O	-2.3	-0.28	1	-3	1
COc1cccc(/C=N/Nc2ncnc3c2ncn3Cc2ccccc2)c1O	0.34	x	-5	88*	6
Cc1cc(=O)oc2cc(OCC(=O)OCC(=O)NCCc3ccccc3)ccc12	-0.66	-0.84	-81	-5	-4
SMILES	KCC2 mod	ROMK primary	m-calpain inh	L major viab	WT yeast gro inh
CC1=C(O)C(=O)OC1c1c(Cl)cccc1Cl (stereo not given)	2.2	0.87	-16	x	x
Cc1ccccc1OCCN1CCC(Cc2ccccc2)CC1	-0.89	-1.3	16	82*	37
CCN(c1ccc(NC(=O)COC(=O)/C=C/c2cccs2)cc1)C(C)C	0.093	-2.3	37	-5	13
Cc1ccccc1OCC(=O)Nc1ccc2c(c1)OCCO2	-0.71	x	-15	x	x
COc1ccc(CC(=O)NNC(=O)COc2ccc3ccccc3c2)cc1	0.17	x	-3	-4	4
CCCCOC(=S)NC(=O)c1sc2ccccc2c1Cl	47*	x	-27	-11	4
